According to PubChem BioAssay (Tox21):
Unmarked numbers belong to inactive results. Records with an inconclusive call do not appear. A call without a number means that no potency is given here. Activity calls are given as the source filed them. Calls follow the shape of the dose curve; as a rule, active = well fitted curve in the direction sought with a large enough effect in the repeat runs; inconclusive = weak or mixed curves; inactive = no such curve, though single readings can be large; an effect the other way counts as inactive or inconclusive.

What was measured:
[1] = qHTS RealTime-Glo MT Cell Viability Assay in HEK293 cells - 32 hour (AID 1224868); also: top concentration of the series differs between compounds; nearly all actives have a fitted effect of over 50% in size
Outline: (§1)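 Nonlytic real-time viability readout: viable cells convert prosubstrate to NanoLuc substrate, giving luminescence proportional to live cell number. HEK293, 600 cells/well, compound added after 5 h, continuous culture at 37 C.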

[2] = A CellTox Green Cytotoxicity Assay to monitor cytotoxicity in HEK293 cells - 0 hour (AID 1224869); also: nearly all actives have a fitted effect of over 50% in size
Outline: (§2)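 HEK293 cells, 600/well, were preincubated 5 hours and then exposed to compounds at 37 C for up to 40 hours. A cell-impermeant cyanine dye staining dead-cell DNA was read by fluorescence at 0, 8, 16, 24, 32 and 40 h time points.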

[3] = qHTS RealTime-Glo MT Cell Viability Assay in HepG2 cells - 40 hour (AID 1224870); also: nearly all actives have a fitted effect of over 50% in size
Outline: (§3)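 HepG2 cells mixed with RealTime-Glo MT reagents (NanoLuc plus cell-permeant prosubstrate) were seeded at 600 cells/well, incubated 5 h at 37 C/5% CO2, then pinned with compounds in DMSO; nonlytic luminescence tracked viability during 40 h treatment.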

[4] = A CellTox Green Cytotoxicity Assay to monitor cytotoxicity in HEK293 cells - 40 hour (AID 1224871); also: nearly all actives have a fitted effect of over 45% in size
Outline: as §2

[5] = qHTS RealTime-Glo MT Cell Viability Assay in HEK293 cells - 16 hour (AID 1224872); also: top concentration of the series differs between compounds; nearly all actives have a fitted effect of over 50% in size
Outline: as §1

[6] = qHTS RealTime-Glo MT Cell Viability Assay in HepG2 cells - 8 hour (AID 1224873); also: nearly all actives have a fitted effect of over 55% in size
Outline: as §3

[7] = qHTS RealTime-Glo MT Cell Viability Assay in HEK293 cells - 40 hour (AID 1224874); details: RealTime-Glo luminescence, stronger effect = lower value; also: nearly all actives have a fitted effect of over 50% in size
Outline: (§4)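 600 cells/well were plated with the nonlytic NanoLuc/prosubstrate reagent, pre-incubated 5 h, then given 23 nL of compound in DMSO. Incubation at 37 C for 40 h, with luminescence from viable-cell-reduced substrate read repeatedly from 0 h.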

[8] = A CellTox Green Cytotoxicity Assay to monitor cytotoxicity in HEK293 cells - 24 hour (AID 1224875); also: series mostly up to about 77 µM; nearly all actives have a fitted effect of over 45% in size
Outline: as §2

[9] = qHTS RealTime-Glo MT Cell Viability Assay in HepG2 cells - 32 hour (AID 1224877); also: nearly all actives have a fitted effect of over 55% in size
Outline: (§5)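 Luminescence read-out: viable HepG2 cells reduce a prosubstrate to a NanoLuc substrate, giving a signal proportional to live cell number. Reads taken at 0, 8, 16, 24, 32 and 40 h of compound exposure at 37 C.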

[10] = A CellTox Green Cytotoxicity Assay to monitor cytotoxicity in HepG2 cells - 24 hour (AID 1224878); also: nearly all actives have a fitted effect of over 45% in size; also: potency is read from the fitted curve at half-maximal effect
Outline: (§6)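 HepG2 cells, 600/well, preincubated 5 h with CellTox Green dye, then exposed to Tox21 compounds in DMSO at 37 C for up to 40 h. Dead-cell DNA fluorescence read at the indicated time point.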

[11] = qHTS RealTime-Glo MT Cell Viability Assay in HEK293 cells - 0 hour (AID 1224880); also: top concentration of the series differs between compounds; nearly all actives have a fitted effect of over 45% in size
Outline: as §4

[12] = A CellTox Green Cytotoxicity Assay to monitor cytotoxicity in HEK293 cells - 32 hour (AID 1224881); also: nearly all actives have a fitted effect of over 40% in size
Outline: as §2

[13] = A CellTox Green Cytotoxicity Assay to monitor cytotoxicity in HepG2 cells - 0 hour (AID 1224882); also: nearly all actives have a fitted effect of over 35% in size
Outline: as §6

[14] = A CellTox Green Cytotoxicity Assay to monitor cytotoxicity in HEK293 cells - 8 hour (AID 1224884); also: nearly all actives have a fitted effect of over 35% in size
Outline: as §2

[15] = qHTS RealTime-Glo MT Cell Viability Assay in HepG2 cells - 16 hour (AID 1224885); also: nearly all actives have a fitted effect of over 50% in size
Outline: as §5

[16] = qHTS RealTime-Glo MT Cell Viability Assay in HEK293 cells - 24 hour (AID 1224886)
Outline: as §1

[17] = qHTS RealTime-Glo MT Cell Viability Assay in HEK293 cells - 8 hour (AID 1224887)
Outline: as §4

[18] = A CellTox Green Cytotoxicity Assay to monitor cytotoxicity in HepG2 cells - 40 hour (AID 1224879); also: nearly all actives have a fitted effect of over 40% in size; also: potency is read from the fitted curve at half-maximal effect
Outline: as §6

[19] = A CellTox Green Cytotoxicity Assay to monitor cytotoxicity in HepG2 cells - 32 hour (AID 1224883); also: nearly all actives have a fitted effect of over 50% in size
Outline: as §6

[20] = A CellTox Green Cytotoxicity Assay to monitor cytotoxicity in HepG2 cells - 16 hour (AID 1224876); also: nearly all actives have a fitted effect of over 45% in size; also: potency is read from the fitted curve at half-maximal effect
Outline: as §6

Structure (SMILES): CCCCN=C(N)N=C(N)N
- outcome [1]: inactive
- outcome [2]: inactive
- outcome [3]: inactive
- Potency [4]: inactive
- outcome [5]: inactive
- outcome [6]: inactive
- max response [7]: -14.6%
- Potency [8]: inactive
- outcome [9]: inactive
- Potency [10]: inactive
- Potency [11]: inactive
- Potency [12]: inactive
- Potency [13]: inactive
- Potency [14]: inactive
- outcome [15]: inactive
- outcome [16]: inactive
- outcome [17]: inactive

Structure (SMILES): C[n+]1ccccc1/C=N/O
- outcome [1]: inactive
- outcome [2]: inactive
- outcome [3]: inactive
- Potency [4]: inactive
- outcome [5]: inactive
- outcome [6]: inactive
- max response [7]: 0.0286%
- Potency [8]: inactive
- outcome [9]: inactive
- Potency [10]: inactive
- Potency [18]: inactive
- Potency [11]: inactive
- Potency [13]: inactive
- Potency [14]: inactive
- outcome [15]: inactive
- outcome [16]: inactive
- outcome [17]: inactive

Structure (SMILES): O=C(CCBr)N1CCN(C(=O)CCBr)CC1
- outcome [1]: inactive
- outcome [2]: inactive
- outcome [3]: inactive
- Potency [4]: inactive
- outcome [5]: inactive
- outcome [6]: inactive
- max response [7]: 1.87%
- Potency [8]: inactive
- outcome [9]: inactive
- Potency [10]: inactive
- Potency [18]: inactive
- Potency [11]: inactive
- Potency [12]: inactive
- Potency [19]: inactive
- Potency [14]: inactive
- outcome [15]: inactive
- outcome [16]: inactive
- outcome [17]: inactive

Structure (SMILES): COc1ccccc1N1CCN(CC(O)COc2cc(OC)c(OC)c(OC)c2)CC1 (centres undefined)
- outcome [1]: inactive
- outcome [2]: inactive
- outcome [3]: inactive
- Potency [4]: inactive
- outcome [5]: inactive
- outcome [6]: inactive
- max response [7]: 4.13%
- Potency [8]: inactive
- outcome [9]: inactive
- Potency [10]: inactive
- Potency [18]: inactive
- Potency [11]: inactive
- Potency [12]: inactive
- Potency [13]: inactive
- Potency [19]: inactive
- Potency [14]: inactive
- outcome [15]: inactive
- outcome [17]: inactive

Structure (SMILES): CC/C=C\CCCCCCCCCCOC(C)=O
- outcome [1]: inactive
- outcome [2]: inactive
- outcome [3]: inactive
- Potency [4]: inactive
- outcome [5]: inactive
- max response [7]: -0.318%
- Potency [8]: inactive
- Potency [20]: inactive
- outcome [9]: inactive
- Potency [10]: inactive
- Potency [18]: inactive
- Potency [11]: inactive
- Potency [12]: inactive
- Potency [13]: inactive
- Potency [19]: inactive
- Potency [14]: inactive
- outcome [15]: inactive
- outcome [16]: inactive
- outcome [17]: inactive

Structure (SMILES): CCCCCCCCCCCCCCBr
- outcome [1]: inactive
- outcome [2]: inactive
- outcome [3]: inactive
- Potency [4]: inactive
- outcome [5]: inactive
- outcome [6]: inactive
- Potency [8]: inactive
- outcome [9]: inactive
- Potency [10]: inactive
- Potency [18]: inactive
- Potency [11]: inactive
- Potency [12]: inactive
- Potency [13]: inactive
- Potency [19]: inactive
- Potency [14]: inactive
- outcome [15]: inactive
- outcome [16]: inactive
- outcome [17]: inactive

Structure (SMILES): CC(C)=CCC/C(C)=C\C#N
- outcome [1]: inactive
- outcome [2]: inactive
- outcome [3]: inactive
- Potency [4]: inactive
- outcome [5]: inactive
- max response [7]: 15.8%
- Potency [8]: inactive
- Potency [20]: inactive
- outcome [9]: inactive
- Potency [10]: inactive
- Potency [11]: inactive
- Potency [12]: inactive
- Potency [13]: inactive
- Potency [19]: inactive
- Potency [14]: inactive
- outcome [15]: inactive
- outcome [16]: inactive
- outcome [17]: inactive

Structure (SMILES): CC(C)(C)C(=O)NCCCC(=O)O
- outcome [1]: inactive
- outcome [2]: inactive
- outcome [3]: inactive
- Potency [4]: inactive
- outcome [5]: inactive
- outcome [6]: inactive
- Potency [8]: inactive
- outcome [9]: inactive
- Potency [10]: inactive
- Potency [11]: inactive
- Potency [12]: inactive
- Potency [13]: inactive
- Potency [19]: inactive
- Potency [14]: inactive
- outcome [15]: inactive
- outcome [17]: inactive

Structure (SMILES): Cc1ccc(O)c([N+](=O)[O-])c1
- outcome [1]: inactive
- outcome [2]: inactive
- outcome [3]: inactive
- Potency [4]: inactive
- outcome [5]: inactive
- outcome [6]: inactive
- Potency [8]: inactive
- Potency [20]: inactive
- outcome [9]: inactive
- Potency [10]: inactive
- Potency [18]: inactive
- Potency [11]: inactive
- Potency [12]: inactive
- Potency [19]: inactive
- Potency [14]: inactive
- outcome [15]: inactive
- outcome [17]: inactive

Structure (SMILES): O=CN1CCCCC1
- outcome [1]: inactive
- outcome [2]: inactive
- outcome [3]: inactive
- Potency [4]: inactive
- outcome [5]: inactive
- Potency [8]: inactive
- Potency [20]: inactive
- outcome [9]: inactive
- Potency [10]: inactive
- Potency [11]: inactive
- Potency [13]: inactive
- Potency [19]: inactive
- Potency [14]: inactive
- outcome [15]: inactive
- outcome [16]: inactive
- outcome [17]: inactive

Structure (SMILES): CC(C)C(=O)Nc1cccc(C2CN3CCSC3=N2)c1 (centres undefined)
- outcome [1]: inactive
- outcome [2]: inactive
- outcome [3]: inactive
- Potency [4]: inactive
- outcome [5]: inactive
- max response [7]: 0.0338%
- Potency [8]: inactive
- Potency [20]: inactive
- outcome [9]: inactive
- Potency [10]: inactive
- Potency [18]: inactive
- Potency [11]: inactive
- Potency [12]: inactive
- Potency [13]: inactive
- Potency [19]: inactive
- Potency [14]: inactive
- outcome [15]: inactive
- outcome [16]: inactive
- outcome [17]: inactive

Structure (SMILES): Cc1cc(O)c(Cl)cc1C
- outcome [1]: inactive
- outcome [2]: inactive
- outcome [3]: inactive
- Potency [4]: inactive
- outcome [5]: inactive
- Potency [8]: inactive
- Potency [20]: 49 µM (active)
- outcome [9]: inactive
- Potency [10]: 49 µM (active)
- Potency [18]: 49 µM (active)
- Potency [11]: inactive
- Potency [12]: inactive
- Potency [13]: inactive
- Potency [14]: inactive
- outcome [15]: inactive
- outcome [17]: inactive

Structure (SMILES): CCO[Si](CC(C)C)(OCC)OCC
- outcome [1]: inactive
- outcome [2]: inactive
- outcome [3]: inactive
- Potency [4]: inactive
- outcome [5]: inactive
- outcome [6]: inactive
- Potency [8]: inactive
- outcome [9]: inactive
- Potency [11]: inactive
- Potency [12]: inactive
- Potency [13]: inactive
- Potency [14]: inactive
- outcome [15]: inactive
- outcome [16]: inactive
- outcome [17]: inactive

Structure (SMILES): Cc1ccc(S(=O)(=O)NC(=O)NN2CC3CCCC3C2)cc1 (centres undefined)
- outcome [1]: inactive
- outcome [2]: inactive
- outcome [3]: inactive
- Potency [4]: inactive
- outcome [5]: inactive
- outcome [6]: inactive
- Potency [8]: inactive
- Potency [20]: inactive
- outcome [9]: inactive
- Potency [10]: inactive
- Potency [18]: inactive
- Potency [11]: inactive
- Potency [13]: inactive
- Potency [19]: inactive
- Potency [14]: inactive
- outcome [15]: inactive
- outcome [16]: inactive
- outcome [17]: inactive

Structure (SMILES): C/C=C(\C)C=O
- outcome [1]: inactive
- outcome [2]: inactive
- outcome [3]: inactive
- Potency [4]: inactive
- outcome [5]: inactive
- max response [7]: 8.23%
- Potency [8]: inactive
- Potency [20]: inactive
- outcome [9]: inactive
- Potency [10]: inactive
- Potency [18]: inactive
- Potency [11]: inactive
- Potency [12]: inactive
- Potency [13]: inactive
- Potency [19]: inactive
- Potency [14]: inactive
- outcome [15]: inactive
- outcome [16]: inactive
- outcome [17]: inactive

Structure (SMILES): CC(=O)SCC(CC(=O)c1ccc(C)cc1)C(=O)O (centres undefined)
- outcome [1]: inactive
- outcome [2]: inactive
- outcome [3]: inactive
- Potency [4]: inactive
- outcome [5]: inactive
- max response [7]: -0.0795%
- Potency [8]: inactive
- Potency [20]: inactive
- outcome [9]: inactive
- Potency [10]: inactive
- Potency [18]: inactive
- Potency [11]: inactive
- Potency [12]: inactive
- Potency [19]: inactive
- Potency [14]: inactive
- outcome [15]: inactive
- outcome [16]: inactive
- outcome [17]: inactive
